Reference: PubChem BioAssay AID1159580 (chemical genetic matrix, 2015)
“And” between values parts separate entries of the source, which are not always exact repeats. Identical values can stand only once. About 2,000 (36%) of roughly 5,500 compounds were called active. Inconclusive results (about 18%) are left out. Rule as the data show it: active = normalized growth mostly below about 0.91 (no sharp cut-off); inconclusive = no clear call, values can overlap the other calls; inactive = mostly above about 0.92. Some of the results follow.

Assay: chemical genetic growth profiling, strain panel (AID 1159580);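 also: tested at 20 µM; growth read once vehicle control cultures reached saturation at 30 °C; 1 = growth at the plate median or of vehicle wells; lower values mean less growth of the strain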
Settings: growth OD

Measured: normalized growth

COC(=O)C[C@H]1C(C)(C)C(=O)[C@@H]2CC3=C(CC[C@]4(C)C3=CC(=O)O[C@H]4c3ccoc3)[C@@]1(C)C2=O
inactive: S. cerevisiae deletion strains, locus YAL021C, strain ccr4, hits give low values 1.02 | S. cerevisiae deletion strains, locus YAL026C, strain drs2, hits give low values 0.985 | S. cerevisiae deletion strains, locus YAL030W, strain snc1, hits give low values 0.979 | S. cerevisiae deletion strains, locus YBL061C, strain skt5, hits give low values 0.986 | S. cerevisiae deletion strains, locus YBR009C, strain hhf1, hits give low values 0.983 | S. cerevisiae deletion strains, locus YBR021W, strain FUR4, hits give low values 0.992 | S. cerevisiae deletion strains, locus YBR023C, strain chs3, hits give low values 0.976 | S. cerevisiae deletion strains, locus YBR171W, strain sec66, hits give low values 0.947 | S. cerevisiae deletion strains, locus YBR229C, strain ROT2, hits give low values 1 | S. cerevisiae deletion strains, locus YBR231C, strain swc5, hits give low values 0.968 | S. cerevisiae deletion strains, locus YBR279W, strain paf1, hits give low values 0.988 | S. cerevisiae deletion strains, locus YCL011C, strain gbp2, hits give low values 0.953 | S. cerevisiae deletion strains, locus YCL016C, strain dcc1, hits give low values 0.993 | S. cerevisiae deletion strains, locus YCL029C, strain bik1, hits give low values 1.02 | S. cerevisiae deletion strains, locus YCL061C, strain MRC1, hits give low values 1 | S. cerevisiae deletion strains, locus YCL069W, strain vba3, hits give low values 0.958 | S. cerevisiae deletion strains, locus YCR088W, strain abp1, hits give low values 0.96 | S. cerevisiae deletion strains, locus YDL005C, strain med2, hits give low values 0.966 | S. cerevisiae deletion strains, locus YDL035C, strain GPR1, hits give low values 0.996 | S. cerevisiae deletion strains, locus YDL040C, strain nat1, hits give low values 0.966 | S. cerevisiae deletion strains, locus YDL074C, strain BRE1, hits give low values 1 | S. cerevisiae deletion strains, locus YDL101C, strain DUN1, hits give low values 1 | S. cerevisiae deletion strains, locus YDL134C, strain PPH21, hits give low values 1 | S. cerevisiae deletion strains, locus YDL185W, strain tfp1, hits give low values 1.01 | S. cerevisiae deletion strains, locus YDL192W, strain arf1, hits give low values 1.02 | S. cerevisiae deletion strains, locus YDR001C, strain nth1, hits give low values 0.979 | S. cerevisiae deletion strains, locus YDR069C, strain doa4, hits give low values 0.961 | S. cerevisiae deletion strains, locus YDR101C, strain arx1, hits give low values 1.01 | S. cerevisiae deletion strains, locus YDR137W, strain rgp1, hits give low values 1 | S. cerevisiae deletion strains, locus YDR159W, strain sac3, hits give low values 0.962 | S. cerevisiae deletion strains, locus YDR162C, strain NBP2, hits give low values 1.01 | S. cerevisiae deletion strains, locus YDR195W, strain ref2 0.956 | S. cerevisiae deletion strains, locus YDR297W, strain sur2, hits give low values 0.977 | S. cerevisiae deletion strains, locus YDR318W, strain mcm21, hits give low values 1.02 | S. cerevisiae deletion strains, locus YDR334W, strain swr1, hits give low values 0.961 | S. cerevisiae deletion strains, locus YDR335W, strain msn5, hits give low values 0.968 | S. cerevisiae deletion strains, locus YDR388W, hits give low values 1.01 | S. cerevisiae deletion strains, locus YDR392W, strain spt3, hits give low values 0.96 | S. cerevisiae deletion strains, locus YDR502C, strain sam2, hits give low values 1 | S. cerevisiae deletion strains, locus YEL003W, strain gim4, hits give low values 0.973 | S. cerevisiae deletion strains, locus YEL037C, strain rad23, hits give low values 0.962 | S. cerevisiae deletion strains, locus YEL061C, strain CIN8 (second series), hits give low values 0.958 | S. cerevisiae deletion strains, locus YEL061C, strain CIN8, hits give low values 0.999 | S. cerevisiae deletion strains, locus YER015W, strain faa2, hits give low values 0.985 | S. cerevisiae deletion strains, locus YER016W, strain bim1, hits give low values 0.971 | S. cerevisiae deletion strains, locus YER110C, hits give low values 1.02 | S. cerevisiae deletion strains, locus YER111C, strain swi4, hits give low values 0.953 | S. cerevisiae deletion strains, locus YER155C, strain BEM2 (second series), hits give low values 0.988 | S. cerevisiae deletion strains, locus YER155C, strain BEM2, hits give low values 1 | S. cerevisiae deletion strains, locus YER167W, strain BCK2, hits give low values 1.01 | S. cerevisiae deletion strains, locus YFR010W, strain ubp6, hits give low values 0.961 | S. cerevisiae deletion strains, locus YGL078C, strain dbp3, hits give low values 1.03 | S. cerevisiae deletion strains, locus YGL086W, strain mad1, hits give low values 1 | S. cerevisiae deletion strains, locus YGL167C, strain pmr1, hits give low values 0.988 | S. cerevisiae deletion strains, locus YGL173C, strain kem1, hits give low values 0.975 | S. cerevisiae deletion strains, locus YGL227W, strain vid30, hits give low values 0.976 | S. cerevisiae deletion strains, locus YGL240W, strain doc1, hits give low values 0.954 | S. cerevisiae deletion strains, locus YGL248W, strain PDE1, hits give low values 1.01 | S. cerevisiae deletion strains, locus YGL253W, strain hxk2, hits give low values 0.951 | S. cerevisiae deletion strains, locus YGR135W, strain pre9, hits give low values 1.01 | S. cerevisiae deletion strains, locus YGR229C, strain SMI1, hits give low values 1.01 | S. cerevisiae deletion strains, locus YGR252W, strain gcn5, hits give low values 1 | S. cerevisiae deletion strains, locus YHR013C, strain ard1, hits give low values 0.981 | S. cerevisiae deletion strains, locus YHR027C, strain rpn1, hits give low values 0.994 | S. cerevisiae deletion strains, locus YHR030C, strain SLT2, hits give low values 0.985 | S. cerevisiae deletion strains, locus YHR079C, strain IRE1 (second series), hits give low values 1.02 | S. cerevisiae deletion strains, locus YHR079C, strain IRE1, hits give low values 0.974 | S. cerevisiae deletion strains, locus YHR094C, strain hxt1, hits give low values 1.01 | S. cerevisiae deletion strains, locus YHR129C, strain ARP1, hits give low values 0.998 | S. cerevisiae deletion strains, locus YHR142W, strain chs7, hits give low values 0.965 | S. cerevisiae deletion strains, locus YHR200W, strain rpn10, hits give low values 0.996 | S. cerevisiae deletion strains, locus YIL066C, strain RNR3, hits give low values 0.999 | S. cerevisiae deletion strains, locus YIL073C, strain SPO22, hits give low values 1.09 | S. cerevisiae deletion strains, locus YIL125W, strain kgd1, hits give low values 1.01 | S. cerevisiae deletion strains, locus YIR030C, strain dcg1, hits give low values 1.02 | S. cerevisiae deletion strains, locus YJL092W, strain hpr5, hits give low values 0.964 | S. cerevisiae deletion strains, locus YJL095W, strain BCK1 (second series), hits give low values 0.99 | S. cerevisiae deletion strains, locus YJL095W, strain BCK1, hits give low values 1.01 and 0.983 | S. cerevisiae deletion strains, locus YJL115W, strain asf1, hits give low values 0.97 | S. cerevisiae deletion strains, locus YJL129C, strain trk1, hits give low values 0.959 | S. cerevisiae deletion strains, locus YJL134W, strain LCB3, hits give low values 1 | S. cerevisiae deletion strains, locus YJL154C, strain vps35, hits give low values 0.966 | S. cerevisiae deletion strains, locus YJL164C, strain tpk1, hits give low values 0.994 | S. cerevisiae deletion strains, locus YJL166W, strain qcr8, hits give low values 0.973 | S. cerevisiae deletion strains, locus YJL168C, strain set2, hits give low values 1.02 | S. cerevisiae deletion strains, locus YJL187C, strain SWE1 (second series), hits give low values 1.01 | S. cerevisiae deletion strains, locus YJL187C, strain SWE1, hits give low values 0.993 | S. cerevisiae deletion strains, locus YJR066W, strain TOR1, hits give low values 0.928 | S. cerevisiae deletion strains, locus YKL009W, strain mrt4, hits give low values 1.01 | S. cerevisiae deletion strains, locus YKL068W, hits give low values 1.01 | S. cerevisiae deletion strains, locus YKL085W, strain MDH1 (second series), hits give low values 1.01 | S. cerevisiae deletion strains, locus YKL085W, strain MDH1, hits give low values 1.01 | S. cerevisiae deletion strains, locus YKL160W, strain elf1, hits give low values 0.995 | S. cerevisiae deletion strains, locus YKR001C, strain vps1, hits give low values 1.01 | S. cerevisiae deletion strains, locus YKR026C, strain gcn3, hits give low values 0.975 | S. cerevisiae deletion strains, locus YKR091W, strain srl3, hits give low values 0.984 | S. cerevisiae deletion strains, locus YLL001W, strain dnm1, hits give low values 1 | S. cerevisiae deletion strains, locus YLL026W, hits give low values 0.982 | S. cerevisiae deletion strains, locus YLL041C, strain sdh2, hits give low values 0.972 | S. cerevisiae deletion strains, locus YLR027C, strain aat2, hits give low values 0.984 | S. cerevisiae deletion strains, locus YLR039C, strain RIC1, hits give low values 1.03 | S. cerevisiae deletion strains, locus YLR058C, strain SHM2, hits give low values 1.01 | S. cerevisiae deletion strains, locus YLR102C, strain apc9, hits give low values 1.02 | S. cerevisiae deletion strains, locus YLR113W, strain HOG1, hits give low values 1.02 | S. cerevisiae deletion strains, locus YLR221C, strain rsa3, hits give low values 0.958 | S. cerevisiae deletion strains, locus YLR258W, strain gsy2, hits give low values 0.961 | S. cerevisiae deletion strains, locus YLR262C, strain YPT6 (second series), hits give low values 1.04 | S. cerevisiae deletion strains, locus YLR262C, strain YPT6, hits give low values 1.09 | S. cerevisiae deletion strains, locus YLR268W, strain sec22, hits give low values 1.01 | S. cerevisiae deletion strains, locus YLR320W, strain mms22, hits give low values 0.963 | S. cerevisiae deletion strains, locus YLR342W, strain FKS1, hits give low values 0.963 | S. cerevisiae deletion strains, locus YLR357W, strain rsc2, hits give low values 0.963 | S. cerevisiae deletion strains, locus YLR370C, strain arc18, hits give low values 0.956 | S. cerevisiae deletion strains, locus YLR371W, strain rom2, hits give low values 1.02 | S. cerevisiae deletion strains, locus YLR384C, strain iki3, hits give low values 0.968 | S. cerevisiae deletion strains, locus YLR418C, strain cdc73, hits give low values 1.03 | S. cerevisiae deletion strains, locus YML016C, strain PPZ1, hits give low values 1.05 | S. cerevisiae deletion strains, locus YML032C, strain rad52, hits give low values 1.01 | S. cerevisiae deletion strains, locus YML120C, strain ndi1, hits give low values 0.976 | S. cerevisiae deletion strains, locus YML124C, strain tub3, hits give low values 1.01 | S. cerevisiae deletion strains, locus YMR058W, strain fet3, hits give low values 0.993 | S. cerevisiae deletion strains, locus YMR078C, strain ctf18, hits give low values 1.03 | S. cerevisiae deletion strains, locus YMR125W, strain sto1, hits give low values 0.975 | S. cerevisiae deletion strains, locus YMR129W, hits give low values 0.988 | S. cerevisiae deletion strains, locus YMR205C, strain PFK2, hits give low values 0.997 | S. cerevisiae deletion strains, locus YMR223W, strain ubp8, hits give low values 1.01 | S. cerevisiae deletion strains, locus YMR231W, strain pep5, hits give low values 0.953 | S. cerevisiae deletion strains, locus YMR307W, strain GAS1, hits give low values 1.03 | S. cerevisiae deletion strains, locus YNL067W, strain RPL9B, hits give low values 1.01 | S. cerevisiae deletion strains, locus YNL071W, strain lat1, hits give low values 0.972 | S. cerevisiae deletion strains, locus YNL183C, strain NPR1, hits give low values 0.942 | S. cerevisiae deletion strains, locus YNL209W, strain ssb2, hits give low values 0.984 | S. cerevisiae deletion strains, locus YNL233W, strain BNI4, hits give low values 0.984 | S. cerevisiae deletion strains, locus YNL248C, strain rpa49, hits give low values 0.977 | S. cerevisiae deletion strains, locus YNL250W, strain rad50, hits give low values 1.02 | S. cerevisiae deletion strains, locus YNL271C, strain bni1, hits give low values 1.01 | S. cerevisiae deletion strains, locus YNL298W, strain CLA4, hits give low values 1.02 | S. cerevisiae deletion strains, locus YNL307C, strain MCK1, hits give low values 1.02 | S. cerevisiae deletion strains, locus YNL322C, strain KRE1 (second series), hits give low values 0.966 | S. cerevisiae deletion strains, locus YNR049C, strain mso1, hits give low values 0.975 | S. cerevisiae deletion strains, locus YNR052C, strain pop2, hits give low values 1.03 | S. cerevisiae deletion strains, locus YOL012C, strain htz1 1.95 | S. cerevisiae deletion strains, locus YOL147C, strain pex11, hits give low values 1.01 | S. cerevisiae deletion strains, locus YOR001W, strain rrp6, hits give low values 0.946 | S. cerevisiae deletion strains, locus YOR061W, strain CKA2, hits give low values 1 | S. cerevisiae deletion strains, locus YOR069W, strain VPS5, hits give low values 1 | S. cerevisiae deletion strains, locus YOR070C, strain gyp1, hits give low values 0.979 | S. cerevisiae deletion strains, locus YOR080W, strain dia2, hits give low values 0.966 | S. cerevisiae deletion strains, locus YOR083W, strain WHI5, hits give low values 1.01 | S. cerevisiae deletion strains, locus YOR106W, strain vam3, hits give low values 0.974 | S. cerevisiae deletion strains, locus YOR136W, strain idh2, hits give low values 1.01 | S. cerevisiae deletion strains, locus YOR144C, strain elg1, hits give low values 1 | S. cerevisiae deletion strains, locus YOR184W, strain ser1, hits give low values 1 | S. cerevisiae deletion strains, locus YOR231W, strain MKK1, hits give low values 0.99 | S. cerevisiae deletion strains, locus YOR265W, strain rbl2, hits give low values 0.972 | S. cerevisiae deletion strains, locus YOR270C, strain vph1, hits give low values 0.963 | S. cerevisiae deletion strains, locus YOR290C, strain snf2, hits give low values 0.992 | S. cerevisiae deletion strains, locus YOR316C, strain cot1, hits give low values 1 | S. cerevisiae deletion strains, locus YPL051W, strain arl3, hits give low values 1 | S. cerevisiae deletion strains, locus YPL078C, strain atp4, hits give low values 0.996 | S. cerevisiae deletion strains, locus YPL106C, strain sse1, hits give low values 0.952 | S. cerevisiae deletion strains, locus YPL240C, strain hsp82, hits give low values 0.978 | S. cerevisiae deletion strains, locus YPL256C, strain CLN2, hits give low values 0.961 | S. cerevisiae deletion strains, locus YPR119W, strain clb2, hits give low values 1.01 | S. cerevisiae deletion strains, locus YPR141C, strain kar3, hits give low values 1.02 | S. cerevisiae deletion strains, locus YPR163C, strain tif3, hits give low values 1 | S. cerevisiae deletion strains, locus YPR167C, strain met16, hits give low values 1.02 | S. cerevisiae deletion strains, strain wtn01, hits give low values 1 | S. cerevisiae strains, strain wild type, hits give low values 0.992
